CF NFkB inh – cystic fibrosis NF-kB activation inhibition; inhibition, % at 5 µM; hit rate 0.86% among 360,000; AID 588850; KKLEB NF-kB-GFP reporter, PAF-induced, GFP fluorescence overnight;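 active = at least 50% inhibition at 5 µM, scaled per plate between neutral and stimulator controls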;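 note: PAF is a Pseudomonas aeruginosa culture filtrate used as stimulus; plate controls were PAF-stimulated DMSO wells for no effect and unstimulated DMSO wells for full effect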
HIF-2a inh – inhibitors of HIF-2a | hit rate 0.72% among 360,000 | inhibition, % at 18.8 µM | 786-0 RCC cells HIF-2a reporter, luciferase luminescence, overnight;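 active = inhibition of the luminescence signal of 40% or more relative to plate controls, in a single-dose primary screen at 18.75 µM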
TROY NFkB inh – inhibitors of TROY-dependent NF-kB signaling. Q293 LMP1-TROYcd NF-kB luciferase reporter, 4 h. inhibition, % at 10 µM. hit rate 0.98% among 360,000. AID 1347056;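 active = compounds whose plate-normalised and pattern-corrected inhibition of the luciferase reporter signal at the single screening dose is 50% or more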
KKLEB cytotox – CF airway cell cytotoxicity counter-screen | KKLEB CF airway cells viability, ATPlite luminescence, overnight; hits give low values; cells stimulated with P. aeruginosa culture filtrate | AID 602141 | activity change (cytotoxicity), % at 5 µM | hit rate 0.36% among 360,000;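 active = corrected activity change at or below -50% at 5 µM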
Peg3 promoter – inhibitors of Peg3 promoter; hit rate 1.7% among 360,000; inhibition, % at 20 µM; HeLa PEG-Prom luciferase reporter, luminescence, overnight;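 active = inhibition of at least 50% at 20 µM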
TWEAK-Fn14 inh – blocks TWEAK-Fn14 interaction in a reporter cell assay; hit rate 2% among 360,000; AID 1159606; TWEAK-stimulated Fn14 reporter cells, luciferase luminescence, 8 h; inhibition, % at 10 µM; in the data active = inhibition above about 50%
Mdm2 MdmX conf – confirmation of inhibitors of human Mdm2/MdmX interaction, set 2 | shares compounds with HIF-2a inh | SaOS-2 split-luciferase Mdm2/MdmX complementation, luminescence | inhibition, % at 8 µM | hit rate 99% among 740;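 active = mean inhibition of the luminescence signal across two replicates at or above 26 percent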
HIF-2a conf – HIF-2a inhibition, single concentration confirmation; shares compounds with HIF-2a inh; 786-0 RCC cells, HIF-2a luciferase reporter luminescence, overnight; inhibition, % at 18.8 µM; hit rate 56% among 1,800; AID 651580;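 active = mean inhibition across four replicates of at least 40 percent at the single tested concentration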
HIF-1a cs – inhibits HIF-1a reporter, a counter-screen for HIF-2a inhibitors; shares compounds with HIF-2a inh; MiaPaCa-2 HIF-1a luciferase reporter, desferoxamine, overnight; inhibition, % at 18.8 µM; hit rate 72% among 1,800; AID 651589;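 active = mean inhibition of the reporter signal across four replicates at the single tested dose of 50% or more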
The depositor's hits bear a star; / = no result given; ! = a repeat was not active. Shown are actives, neighbours in structure and some others; about 4% of the full set was active somewhere.

SMILES | CF NFkB inh | HIF-2a inh | TROY NFkB inh | KKLEB cytotox | Peg3 promoter | TWEAK-Fn14 inh | HIF-2a conf | HIF-1a cs | others
COC1(OC)C(/C=C/c2ccc(C)cc2)C(C#N)(C#N)C1(OC)OC (stereo not drawn) | 19.1 | 43.3* | -19.9 | -11.2 | 21.6 | 26.7 | 6.8 | 65.4*
COc1cccc2c1C(CO)N1C(C#N)C3CC(C(=O)O)C(C1C2)N3C (stereo not drawn) | 96.5* | 42.2* | 51.4* | -52.2* | 108.1* | 101.7* | 7.6 | 105.9* | Mdm2 MdmX conf=103.5*
CCN1CCN(CCCNC(=O)c2ccc(/C=C3/Sc4ccccc4N(Cc4ccccc4F)C3=O)cc2)CC1 | 22.9 | 90.8* | 59.8* | -12.4 | 58.8* | 7.3 | -21.3 | 102.2*
O=C1NC(Cc2ccccc2)c2nc3ccc(Cl)cc3c(=O)n2-c2cc3ccccc3cc21 (stereo not drawn) | 20.3 | -9.5 | 11.6 | -8.4 | 17.1 | -19.1 | / | /
S=C1CSc2ccccc2N1 | 3.7 | -6.2 | 12.5 | -12.7 | -10.7 | 9.1 | / | /
FC(F)(F)c1nnc(-c2ccccc2)nc1Sc1ccccc1 | 11.4 | 78.4* | 18.6 | -10.1 | 71.7* | 25.3 | 19.2 | 66.6*
CC(C)(C)NS(=O)(=O)c1ccc(C(=O)Nc2ccc3c(c2)OCO3)cc1 | -28.7 | -106.7 | -47.0 | -2.1 | -71.0 | 1.8 | / | /
O=C(Cn1c(=O)n(CCC(=O)N2CCc3ccccc3C2)c(=O)c2ccccc21)NCC1CCCO1 (stereo not drawn) | -11.0 | 2.9 | 8.0 | 19.1 | 1.9 | 7.1 | / | /
CN(C)CCCN(C(=O)c1cc2cc([N+](=O)[O-])ccc2s1)c1nc2cc3c(cc2s1)OCCO3 | 80.5* | 75.6* | 63.8* | -93.7* | 100.5* | -334.3 | 29.4 | 104.0*
O=C(NCc1cc(C(F)(F)F)ccc1Cl)c1cccc2c1C(=O)c1ccc(N3CCC(N4CCCCC4)CC3)cc1S2(=O)=O | -15.4 | 92.3* | -6.8 | -14.2 | 99.3* | -93.0 | -4.5 | 99.6*
COc1cc(O)c(C(CCN2CCN(c3ccccc3)CC2)c2ccc(N(C)C)cc2)c(OC)c1 (stereo not drawn) | 6.7 | -3.4 | 4.3 | -6.9 | 4.8 | -8.4 | / | /
Cc1cc(NC(=O)CCCS(=O)(=O)c2nc(-c3cccs3)cc(C(F)(F)F)n2)no1 | 89.9* | 93.6* | 66.4* | -53.1* | 105.8* | 60.0* | 56.1* | 103.7*
CS(=O)(=O)c1nc(-c2ccc(F)cc2)cc(C(F)(F)F)n1 | 91.6* | 94.6* | 52.3* | -96.5* | 106.4* | 85.5* | 54.7* | 101.7*
O=C(Nc1ccc(N2CCN(C(=O)c3ccccc3)CC2)cc1)c1ccc([N+](=O)[O-])o1 | 84.0* | 90.2* | 8.9 | -71.7* | 102.6* | 3.4 | 87.9* | 105.1*
COc1cccc(NC(=O)Nc2nc(-c3ccc(OC)c(OC)c3)cs2)c1 | 109.1* | -121.7 | 69.7* | -99.9* | 105.4* | 105.1* | / | / | Mdm2 MdmX conf=103.0*
CN(C)c1ccc(C(=S)NCc2ccco2)cc1 | -10.2 | 52.0* | -27.0 | 6.3 | 37.8 | 62.7* | -13.3 | -47.0
CCC(=O)Nc1cc(SCCO)cc([N+](=O)[O-])c1 | 6.1 | 14.9 | 6.4 | -5.5 | 11.0 | 7.6 | / | /
CCCCN(C(=O)c1cc2c(s1)CCC2)c1c(N)n(CCC)c(=O)[nH]c1=O | 20.6 | -6.9 | -13.6 | -6.1 | -5.1 | 1.5 | / | /
COc1cc2c(cc1NC(=O)c1cc(-c3ccncc3)nc3ccc(C)cc13)oc1ccccc12 | -8.4 | -3.1 | 6.3 | -4.9 | 10.1 | 16.5 | / | /
Oc1cccc(Nc2nc(N3CCOCC3)nc(N3CCOCC3)n2)c1 | 37.5 | 49.5* | 17.2 | -27.3 | 6.8 | -10.5 | 24.0 | 76.5*
O=C1C=C(c2ccccc2)C(=O)N1Nc1ccccc1 | 44.7 | 76.9* | -10.5 | 19.2 | 95.8* | -1.0 | 55.8* | 29.8
CN(C)c1ccc(C=c2c3cc(O)ccc3n3c2cc(-c2ccccc2)[n+]3C)cc1 | -71.0 | -72.7 | 26.9 | -8.3 | 46.5 | 39.9 | / | /
O=C(NCCc1ccc(F)cc1)c1cccc2c1C(=O)c1ccc(N3CCC(Cc4ccccc4)CC3)cc1S2(=O)=O | -41.8 | 5.6 | 10.5 | 3.0 | 9.3 | 19.5 | / | /
